Reference: paper PMC5540273 (PLoS ONE, 2017)

Each compound was assayed on T1, NIM1. Settings: concentration: 1 μM, replicates: in singlicate; n = 1.
T1 construct: gene MGC42105
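Further: KINOMEscan kinase panel screen.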

SMILES	%Inh
Cn1ccc2ncnc(Oc3ccc(NC(=O)Nc4ccncc4)c(Cl)c3)c21	0%
COc1cc2c(cc1OC[C@@H](O)CO)ncc1c3ccc(C#N)cc3[nH]c21	30%
Cc1cn2c(=O)cc(N3CCOCC3)nc2n1Cc1cccc(Cl)c1Cl [GSK2334006]	7%
Cn1cc(-c2ccc3c(c2)CCN3C(=O)Cc2ccccc2Cl)c2c(N)ncnc21 [GSK2608885]	7%
NS(=O)(=O)c1cccc(-c2ccc3nccc(-c4cccc(S(N)(=O)=O)c4)c3c2)c1 [GW867253]	0%
Cl.Oc1cccc(Nc2ccnc3cc(-c4ccncc4)ccc23)c1 [GW494601]	0%
[2H]C([2H])(c1cccc(C(F)(F)F)c1C)n1ccn2c(=O)nc(N3CCOCC3)cc12 [GSK2336394]	13%
Cl.Nc1ncnc2occ(-c3ccc(NC(=O)Nc4cc(C(F)(F)F)ccc4F)cc3)c12 [SB-707548]	28%
O=C1NC(=O)C(N2CCc3ccccc32)=C1c1cccc(Cl)c1 [SB-408010]	0%
C[C@@H](Oc1cc(-n2cnc3ccc(NC(=O)NC(C)(C)C)cc32)sc1C(N)=O)c1ccccc1Cl [GSK346294]	19%
O=c1cc(N2CCOCC2)nc2n(Cc3cccc(Cl)c3Cl)c(C3CC3)nn12 [GSK2358994]	0%
CSc1ccc(-c2cc3ncnc(SCC(=O)O)c3s2)cc1	0%
c1ccc(-c2n[nH]cc2-c2ccnc3ccccc23)nc1 [GW271431]	21%
O=C(NCCNc1ccnc(Nc2ccc(F)cc2)n1)c1cc2ccccc2s1 [GSK1379874]	33%
Fc1ccc(-c2ncn(CCCN3CCOCC3)c2-c2cccnc2)cc1 [SB-211743]	0%
Cc1ccc(NC(=O)c2ccnc(N3CCN(C)CC3)c2)cc1-c1ccc(C(=O)NCC2CC2)cc1 [GW775604]	0%
CN1c2ccc(CNc3ccc(F)cc3)cc2-c2c(cnn2C)S1(=O)=O	0%
CNc1ncnc2[nH]ncc12 [SKF-18355]	21%
COCCNC(=O)c1ccc(-c2cc(C(=O)NC3CC3)cc(F)c2C)cc1 [GW868318]	59%
CCc1ccnc(/C=C/c2n[nH]c3cc(Sc4ccccc4C(=O)NC)ccc23)c1	0%
CC(C)Oc1ccc2c(-c3ccnc(Nc4ccc(N5CCN(C)CC5)cc4)n3)cnn2n1 [GW696155]	75%
c1ccc(-c2cc(-c3c[nH]nc3-c3ccccn3)ccn2)cc1 [GW576604]	20%
Fc1ccc(-c2ncn(CCCN3CCOCC3)c2-c2ccccn2)cc1 [SB-211742]	0%

These compounds were tested on NLK. Settings: concentration: 1 μM, replicates: in singlicate; n = 1.

SMILES	%Inh
Cc1cccc(-c2nc(-c3ccc(S(C)(=O)=O)cc3)sc2-c2ccncc2)c1	64%
Nc1nc(-c2ccc3c(N)n[nH]c3c2)cc(N2CCCC2)n1 [GSK2227430]	0%
NCC(NC(=O)c1cc(-c2cn[nH]c2)c(-c2ccnc3[nH]ccc23)s1)c1ccccc1.O=C(O)C(F)(F)F.O=C(O)C(F)(F)F (stereo not shown) [GSK1325775]	0%
Cc1c(Cn2c(C)nn3c(=O)cc(N4CCOC(C)C4)nc23)cccc1C(F)(F)F (stereo not shown) [GSK2344444]	0%
O=C(Nc1cccc(-c2nn3ncccc3c2-c2ccnc(Nc3cccc(C(F)(F)F)c3)n2)c1)c1c(F)cccc1F [GSK299495]	70%
N#Cc1c(N2CCOCC2)sc(-c2ccn[nH]2)c1-c1ccc(Cl)cc1	0%
CCc1nc(-c2cccc(C)c2)c(-c2ccnc(NCc3ccccc3)c2)s1	21%
Nc1nccc(-c2c(-c3ccc(F)cc3)ncn2C2CCN(CC(F)(F)F)CC2)n1 [SB-236560]	60%
CC(=O)Nc1ccc(COc2ccc(Nc3ccnc4cc(-c5ccccn5)ccc34)cc2)cc1.Cl [GW440148]	0%
O=C(NCCCN1CCOCC1)c1cccc(Nc2nccc(Nc3ccc(Oc4ccccc4)cc3)n2)c1 [GW663929]	27%
COc1cc2c(cc1OCCN1CCN(C)CC1)ncc1c3ccc(C#N)cc3[nH]c21	0%
COc1ccc(Nc2ncc(C#N)c(Nc3ccccc3C(N)=O)n2)cc1N1CCN(C)CC1.Cl [GSK1558669]	71%
Cn1ccc2ncnc(Oc3ccc(NC(=O)Nc4ccncc4)c(Cl)c3)c21	0%
COc1cc2c(cc1OC[C@@H](O)CO)ncc1c3ccc(C#N)cc3[nH]c21	0%
Cc1cn2c(=O)cc(N3CCOCC3)nc2n1Cc1cccc(Cl)c1Cl [GSK2334006]	9%
Cn1cc(-c2ccc3c(c2)CCN3C(=O)Cc2ccccc2Cl)c2c(N)ncnc21 [GSK2608885]	86%
NS(=O)(=O)c1cccc(-c2ccc3nccc(-c4cccc(S(N)(=O)=O)c4)c3c2)c1 [GW867253]	0%
Cl.Oc1cccc(Nc2ccnc3cc(-c4ccncc4)ccc23)c1 [GW494601]	66%

SMILES	%Inh
[2H]C([2H])(c1cccc(C(F)(F)F)c1C)n1ccn2c(=O)nc(N3CCOCC3)cc12 [GSK2336394]	0%
Cl.Nc1ncnc2occ(-c3ccc(NC(=O)Nc4cc(C(F)(F)F)ccc4F)cc3)c12 [SB-707548]	26%
O=C1NC(=O)C(N2CCc3ccccc32)=C1c1cccc(Cl)c1 [SB-408010]	12%
C[C@@H](Oc1cc(-n2cnc3ccc(NC(=O)NC(C)(C)C)cc32)sc1C(N)=O)c1ccccc1Cl [GSK346294]	19%
O=c1cc(N2CCOCC2)nc2n(Cc3cccc(Cl)c3Cl)c(C3CC3)nn12 [GSK2358994]	22%
CSc1ccc(-c2cc3ncnc(SCC(=O)O)c3s2)cc1	26%
c1ccc(-c2n[nH]cc2-c2ccnc3ccccc23)nc1 [GW271431]	58%
O=C(NCCNc1ccnc(Nc2ccc(F)cc2)n1)c1cc2ccccc2s1 [GSK1379874]	0%
Fc1ccc(-c2ncn(CCCN3CCOCC3)c2-c2cccnc2)cc1 [SB-211743]	3%
Cc1ccc(NC(=O)c2ccnc(N3CCN(C)CC3)c2)cc1-c1ccc(C(=O)NCC2CC2)cc1 [GW775604]	0%
CN1c2ccc(CNc3ccc(F)cc3)cc2-c2c(cnn2C)S1(=O)=O	0%
CNc1ncnc2[nH]ncc12 [SKF-18355]	0%
COCCNC(=O)c1ccc(-c2cc(C(=O)NC3CC3)cc(F)c2C)cc1 [GW868318]	11%
CCc1ccnc(/C=C/c2n[nH]c3cc(Sc4ccccc4C(=O)NC)ccc23)c1	0%
CC(C)Oc1ccc2c(-c3ccnc(Nc4ccc(N5CCN(C)CC5)cc4)n3)cnn2n1 [GW696155]	47%
c1ccc(-c2cc(-c3c[nH]nc3-c3ccccn3)ccn2)cc1 [GW576604]	44%
Fc1ccc(-c2ncn(CCCN3CCOCC3)c2-c2ccccn2)cc1 [SB-211742]	0%
